# In PubChem BioAssay (Tox21):
# Records with an inconclusive call do not appear. A call without a number means that no potency is given here. Calls of active or inactive are those of the source. Calls come from the whole dose curve.
# Experiment: qHTS assay for small molecules that induce genotoxicity in human embryonic kidney cells expressing luciferase-tagged ATAD5 - cell viability (AID 651634); note: nearly all actives have a fitted effect of over 25% in size
# Conditions: HEK293T ATAD5-luc cells viability, CellTiter-Fluor, 15.5 h; series mostly up to 83.3 µM
# Description: National Center for Advancing Translational Sciences [NCATS]
# NIH Chemical Genomics Center [NCGC]
# U.S. Environmental Protection Agency [EPA]
# National Institutes of Environmental Health Sciences [NIEHS]
# National Toxicology Program [NTP]
# U.S. Food and Drug Administration [FDA]
# Enhanced Level of Genome Instability Gene 1 (ELG1; human ATAD5) protein levels increase in response to various types of DNA damage. Using a luciferase reporter-gene tagged with ElG1, a cell-based assay [developed by Kyungjae Myung, NHGRI, NIH] was used to measure the induction of ATAD5 in human embryonic kidney cells (HEK293T). So, increase in luciferase activity can be used to identify the compounds that cause genetic stress. In addition to genotoxicity, these cells were also used to test for cytotoxicity by measuring the protease activity within live cells.
# Tox21 Assay Protocol Summary:
# For cytotoxicity screening, 2,000 cells in 5 uL/well were dispensed into white, solid-bottom 1536-well plates using a Multidrop Combi (Thermo Scientific) dispenser. Following transfer of 23 nL compound or DMSO vehicle by a pin tool, the plates were incubated 15.5 hr at 37C and 5% CO2. 1 ul CellTiter-Fluor reagent (Promega, Madison, WI) was then added to each plate and following 30 min incubation at 37C, fluorescence intensity was quantified on a ViewLux CCD-based plate reader.
# Potency is the fitted concentration of half-maximal effect.
row,Structure (SMILES),Potency
1,Cc1cc(C)cc(C(=O)OC2C[C@H]3CC[C@@H](C2)N3C)c1 (stereo not given in full),inactive
2,C[C@]12CC[C@H]3[C@@H](CCC4=C(Cl)C(=O)CC[C@@]43C)[C@@H]1CC[C@@H]2O,inactive
3,[H+].[H+].[Hg+2].[O-]B([O-])[O-].[c-]1ccccc1,9.44 µM (active)
4,CNC(=O)OCC[N+](C)(C)C,inactive
5,C[C@H]1CC[C@]2(NC1)O[C@H]1C[C@H]3[C@@H]4CC[C@H]5C[C@@H](O)CC[C@]5(C)[C@H]4CC[C@]3(C)[C@H]1[C@@H]2C,inactive
6,O=C(C[C@@H]1NCCC[C@H]1O)Cn1cnc2cc(Br)c(Cl)cc2c1=O,inactive
7,CCC1(CC)C(=O)NC(=O)N(C)C1=O,inactive
8,CCNC1(c2cccs2)CCCCC1=O (stereo not given),inactive
9,O=C(O)/C=C\C(=O)O,inactive
10,C=CCN1CC[C@]23c4c5ccc(O)c4O[C@H]2[C@@H](O)C=C[C@H]3[C@H]1C5,inactive
11,COc1cc([C@@H]2c3cc4c(cc3[C@@H](O)[C@H]3COC(=O)[C@H]23)OCO4)cc(OC)c1O,0.298 µM (active)
12,Cc1ccccc1-n1c(CF)nc2ccc(N)cc2c1=O,inactive
13,CCC1(c2ccccc2)C(=O)NC(=O)N(C)C1=O (stereo not given),inactive
14,CCC1C(C)=NN=C(c2ccc(OC)c(OC)c2)c2cc(OC)c(OC)cc21 (stereo not given),inactive
15,CCCCC[C@@H](O)C1C(=O)OC(C)[C@H](O)/C=C/C=C/C=C/C=C/C=C(\C)C(O)C(O)C(O)C[C@H](O)C[C@H](O)C[C@H](O)C[C@H](O)C[C@@H]1O (stereo not given in full),inactive
16,CC(=O)O[C@H]1CC[C@H]2[C@@H]3CCC4=CC(=O)CCC4=C3C=C[C@]12C,inactive
17,COC(=O)[C@@H]1[C@H]2CC[C@@H](C[C@H]1OC(=O)c1ccccc1)N2C,inactive
18,COc1ccc2c(c1)C13CCCC[C@@H]1C(C2)N(C)CC3 (stereo not given in full),inactive
19,CNC(C)C(O)c1ccc(O)cc1 (stereo not given),inactive
20,N#CC(C#N)=Cc1cc(O)c(O)c(O)c1,29.8 µM (active)

row,Structure (SMILES),Potency
1,N#CC1(N2CCCCC2)CCCCC1,inactive
2,CN1CC[C@@]23CCCC[C@@H]2[C@@H]1Cc1ccc(O)cc13,inactive
3,[2H]C([2H])([2H])[C@H](N)Cc1ccccc1,inactive
4,C[C@]12CC[C@H]3[C@@H](CCC4=C(O)C(=O)CC[C@@H]43)[C@@H]1CC[C@@H]2OC(=O)CCC1CCCC1,inactive
5,CCCN1CCC[C@H](c2cccc(O)c2)C1,inactive
6,CN1[C@@H]2CC[C@H]1CC(OC1c3ccccc3CCc3ccccc31)C2 (stereo not given in full),inactive
7,C[C@@H](CO)NC(=O)[C@@H]1C=C2c3cccc4[nH]cc(c34)C[C@H]2N(C)C1,inactive
8,CCC1(C)CC(=O)NC(=O)C1,inactive
9,CC(C)[C@H]1C(=O)N2CCC[C@H]2[C@]2(O)O[C@](NC(=O)[C@@H]3C[C@@H]4c5cccc6[nH]cc(c56)C[C@H]4N(C)C3)(C(C)C)C(=O)N12,inactive
10,CC(C)CCC(=O)O[C@H]1CC[C@H]2[C@@H]3CCC4=CC(=O)CC[C@]4(C)[C@H]3CC[C@]12C,inactive
11,CN[C@H]1C[C@@H](N)[C@H](O)[C@@H](O[C@@H]2O[C@H](CO)[C@H](O)[C@@H]3OC4(O[C@H]23)O[C@H](C(N)CO)[C@H](O)[C@H](O)[C@H]4O)[C@@H]1O (stereo not given in full),inactive
12,CC(=O)[C@H]1CC[C@H]2[C@@H]3CC[C@@H]4C[C@H](O)CC[C@]4(C)[C@H]3CC[C@]12C,inactive
13,CNC1(c2ccccc2Cl)CCCCC1=O (stereo not given),inactive
14,O=C1CN(O)C(c2ccccc2)=c2cc(Cl)ccc2=N1,inactive
15,CCN(CC)C(=O)N[C@H]1C[C@@H]2c3cccc4[nH]cc(c34)C[C@H]2N(C)C1,inactive
16,COc1ccc(C(c2ccc(OC)cc2)C(Cl)(Cl)Cl)cc1,inactive
17,CC(=O)O[C@H]1C[C@H](O[C@H]2[C@@H](O)C[C@H](O[C@H]3[C@@H](O)C[C@H](OC4CC[C@@]5(C)[C@H](CC[C@@H]6[C@@H]5CC[C@]5(C)[C@@H](C7=CC(=O)OC7)CC[C@]65O)C4)O[C@@H]3C)O[C@@H]2C)O[C@H](C)[C@H]1O[C@@H]1O[C@H](CO)[C@@H](O)[C@H](O)[C@H]1O (stereo not given in full),0.298 µM (active)
18,c1ccc2c(c1)Sc1ccccc1N2C[C@@H]1CN2CCC1CC2,inactive
19,CC[N+](C)(CC)CCOC(=O)C(O)(c1ccccc1)c1ccccc1,inactive
20,CN(C)CCCCCCN(C)C,inactive
